Records with an inconclusive call do not appear. Active and inactive are the calls of the source. Unless noted, no cut-off is given here; in the data, nearly all actives have AC50 up to about 26 µM.

Assay [1] in a line: growth inhibition of DIPG glioma cells, dose response, cell-based, SU-DIPG-XVII, MIPE5.0, CellTiter-Glo, qHTS (AID 1347060).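 For AC50: cells exposed to compound for 48 hours before viability readout.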 The conditions noted are these: SU-DIPG-XVII viability, CellTiter-Glo ATP luminescence.
Assay [2] is described as follows: growth inhibition of DIPG glioma cells, dose response, cell-based, JHH-DIPG-1, MIPE4.0, CellTiter-Glo, qHTS (AID 1347062; cut-off not given, nearly all actives have AC50 up to about 27 µM;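 for AC50: cells exposed to compound for two days before readout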). The conditions noted are these: JHH-DIPG-1 viability, CellTiter-Glo ATP luminescence.
Assay [3] is described as follows: growth inhibition of DIPG glioma cells, dose response, cell-based, SU-DIPG-XIII, MIPE5.0, CellTiter-Glo, qHTS (AID 1347064; cut-off not given, nearly all actives have AC50 up to about 23 µM;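 for AC50: cells exposed to compound for 48 hours before the viability read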). The conditions noted are these: SU-DIPG-XIII viability, CellTiter-Glo ATP luminescence.
Assay [4] can be described thus: viability loss in pontine glioma line – cell-based, SU-DIPG-XXV, MIPE5.0, CellTiter-Glo, qHTS, dose response (AID 1347065).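 Note: cells exposed to compound for 48 hours before ATP readout.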 The conditions noted are these: CellTiter-Glo ATP luminescence.
The nature of assay [5]: SU-DIPG-VI glioma cell viability, MIPE4.0 library, CellTiter-Glo luminescence, qHTS (AID 1347066; cut-off not given, nearly all actives have AC50 up to about 30 µM;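 note: cells exposed to compound for 48 hours before readout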). The conditions noted are these: CellTiter-Glo ATP luminescence.
Assay [6] in a line: JHH-DIPG-1 glioma cell viability, MIPE5.0 library, CellTiter-Glo luminescence, qHTS (AID 1347067).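 Note: cells exposed to compound for 48 hours before readout.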 The conditions noted are these: JHH-DIPG-1 glioma viability, CellTiter-Glo ATP luminescence.
Assay [7] is described as follows: SU-DIPG-XXV glioma cell viability, MIPE5.0 library, qHTS (AID 1347068; cut-off not given, nearly all actives have IC50 up to about 30 µM;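 for IC50: cells exposed to compound for 48 hours before viability readout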).
Assay [8] can be described thus: sensitizers of A549 cells to miR-34 induction, primary screen, imaging, A549 dox-inducible miR-34, nuclei and caspase counts (AID 1347080;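 active = compounds whose cell count with miR-34 switched on is under 0.7 times the count with it off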). The conditions noted are these: A549 miR-34 inducible, Hoechst nuclei count, 48 h.
The nature of assay [9]: modifiers of HSF1 nuclear foci, imaging, Selleck Cancer Library (AID 1347162; in the data active = plate-normalised HSF1 focus index below about 0.46). The conditions noted are these: human cells, at 10 µM; SSMD: measured here: HSF1 foci SSMD mean; cell count: measured here: cell number; plate-normalised HSF1 focus index: stronger effect = lower value.
The nature of assay [10]: survival rescue of mitochondrial mutant cells in low glucose, primary screen, MELAS cybrids, Rieske KO mouse fibroblasts, CellTiter-Glo (AID 1508586;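 active = mean z-score across replicates of 1.96 or higher in either the MELAS or the Rieske mutant cell line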;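 note: z relative to plate mean and SD of compound and empty wells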).
Assay [11] is described as follows: growth inhibition of DIPG glioma cells, dose response, cell-based, SU-DIPG-IV, MIPE4.0, CellTiter-Glo, qHTS (AID 1347063; cut-off not given, nearly all actives have AC50 up to about 30 µM;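 note: compound exposure lasted 48 hours before the viability readout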). The conditions noted are these: SU-DIPG-IV viability, CellTiter-Glo ATP luminescence.
Assay [12] can be described thus: liver-stage malaria parasite growth inhibition, primary screen, cell-based, HepG2, luciferase luminescence, HepG2 viability (AID 624349; in the data active = parasite load remaining mostly below about 12%, no sharp cut-off; inactive = mostly above about 10%;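 note: 100% = mean of DMSO negative control wells on the same plate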). The conditions noted are these: P. berghei liver stage in HepG2, luciferase luminescence, concentration not given here; parasite load remaining: stronger effect = lower value; viability: measured here: HepG2 viability without parasites.
Assay [13] addresses NAD(+) hydrolase SARM1 (Homo sapiens) (UniProt Q6SZW1). Briefly: SARM1 TIR NADase inhibitors, cell lysate, NAD-Glo luminescence (AID 1508614;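 active = compound whose remaining NAD level is above about 45 nM, limit read from the data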;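 note: higher remaining NAD means stronger inhibition of SARM1 NADase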). The conditions noted are these: SAM-TIR HEK293T lysate NADase, at 1 µM, stronger effect = higher value.
Setting [14] is: measured here: relative caspase fold change +Dox/-Dox.
Where [15] appears, read: measured here: total cells with miR-34 induction, stronger effect = lower value.
Where [16] appears, read: measured here: total cells without miR-34 induction.
Setting [17] is: MELAS cybrid survival, CellTiter-Glo 48 h, stronger effect = higher value.
The mark [18] stands for this setting: Rieske KO mouse fibroblast survival, CellTiter-Glo 72 h.
Setting [19] is: stronger effect = lower value, cell number ratio, induced over uninduced.

Chain of NAD(+) hydrolase SARM1 (Homo sapiens) (Q6SZW1 whole entry, looked up): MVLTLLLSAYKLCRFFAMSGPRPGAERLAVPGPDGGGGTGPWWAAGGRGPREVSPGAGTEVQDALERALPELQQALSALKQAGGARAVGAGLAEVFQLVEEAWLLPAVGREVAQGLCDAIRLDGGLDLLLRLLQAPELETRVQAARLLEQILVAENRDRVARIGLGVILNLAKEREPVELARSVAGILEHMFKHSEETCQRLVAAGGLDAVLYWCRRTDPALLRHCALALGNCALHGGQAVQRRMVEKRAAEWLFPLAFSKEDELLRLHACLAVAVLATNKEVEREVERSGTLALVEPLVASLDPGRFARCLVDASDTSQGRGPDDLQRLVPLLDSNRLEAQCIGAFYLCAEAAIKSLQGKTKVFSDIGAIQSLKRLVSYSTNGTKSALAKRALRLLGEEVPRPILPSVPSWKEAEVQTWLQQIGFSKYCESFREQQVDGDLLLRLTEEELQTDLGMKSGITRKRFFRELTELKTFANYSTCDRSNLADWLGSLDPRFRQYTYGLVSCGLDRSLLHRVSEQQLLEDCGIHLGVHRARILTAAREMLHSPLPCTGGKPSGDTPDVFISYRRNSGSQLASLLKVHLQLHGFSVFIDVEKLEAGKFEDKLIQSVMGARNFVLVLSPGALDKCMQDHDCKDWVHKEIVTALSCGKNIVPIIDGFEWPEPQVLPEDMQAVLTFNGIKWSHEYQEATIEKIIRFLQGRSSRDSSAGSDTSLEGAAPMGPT

For `CC(=O)Nc1ccc(OC[C@](C)(O)C(=O)Nc2ccc([N+](=O)[O-])c(C(F)(F)F)c2)cc1`, the call in assay [1], in assay [2], in assay [3], in assay [4], in [5] and in assay [6] was inactive. Further, the call in assay [7] was inactive. Further, the results for the fold change in assay [8] (stronger effect = lower value) and in assay [8] (setting [14]) were 0.963 (inactive) and 0.857, respectively. Besides, the cell count is 7800 in assay [8] (setting [15]), 8100 in [8] (setting [16]) and 7020 in [9]. Moreover, in assay [9], the SSMD was 0.174. The plate-normalised HSF1 focus index in assay [9] is 1.01 (inactive). Further, the z-score in [10] (setting [17]) is -0.592 (inactive); in assay [10] (setting [18]) it was 0.733.

In the case of `CN[C@@H]1C[C@H]2O[C@@](C)([C@@H]1OC)n1c3ccccc3c3c4c(c5c6ccccc6n2c5c31)C(=O)NC4`, the AC50 is 0.118 µM (active) in assay [1], 0.263 µM (active) in assay [3], 0.209 µM (active) in assay [4] and 0.209 µM (active) in [6]. Also, the IC50 in assay [7] is 0.833 µM (active). Further, the fold change in [8] (setting [19]) is 1.19 (inactive); in assay [8] (setting [14]), 0.478. Also, the cell count was determined as 874 in assay [8] (setting [15]) and 732 in assay [8] (setting [16]).

In the case of `CC1(C)CC[C@]2(NC(=O)C(C)(F)F)CC[C@]3(C)[C@H](C(=O)C=C4[C@@]5(C)C=C(C#N)C(=O)C(C)(C)[C@@H]5CC[C@]43C)[C@@H]2C1`, the concentration at half-maximal activity (AC50) in assay [1] was 7.42 µM (active); in [3] it was 10.5 µM (active); in assay [4] it was 9.34 µM (active); in assay [6], 7.42 µM (active). Moreover, in assay [7], the IC50 was 11.8 µM (active).

Consider `O=C(NCCCNc1nc(Nc2ccc(N3CCOCC3)cc2)ncc1C1CC1)C1CCC1`, for which the AC50 in assay [1] is 20.9 µM (active); in [4], 16.6 µM (active); in [6], 14.8 µM (active).

Regarding `O=S(=O)(F)Cc1ccccc1`, the compound was called inactive in [1], in assay [2], in assay [11], in assay [3], in assay [4] and in assay [5]. In addition, the result in [6] and in assay [7] was inactive. Also, the figures for the fold change in assay [8] (setting [19]) and in assay [8] (setting [14]) were 0.924 (inactive) and 0.551, respectively. Also, the cell count in [8] (setting [15]) came to 9940; in assay [8] (setting [16]) it was 10800. Besides, the z-score in [10] (setting [17]) was -0.358 (inactive); in [10] (setting [18]), 0.553.

Regarding `O=C(Nc1ccncc1)C(=O)c1cn(Cc2ccc(Cl)cc2)c2ccccc12`, the concentration at half-maximal activity (AC50) was 0.295 µM (active) in assay [1]; 0.296 µM (active) in assay [2]; 1.66 µM (active) in assay [3]; 0.148 µM (active) in assay [4]; 0.417 µM (active) in assay [6]. Moreover, the compound was classed as inactive in assay [5]. In addition, the IC50 in assay [7] is 0.372 µM (active).

With `CC1=C2C[C@H]3[C@@H](CC=C4C[C@@H](O)CC[C@@]43C)[C@@H]2CC[C@]12O[C@@H]1C[C@H](C)CN[C@H]1[C@H]2C`, the result in [1], in assay [2], in [11], in assay [3], in [4] and in assay [5] was inactive. For the same compound, the compound was called inactive in [6] and in assay [7]. Also, the fold change is 0.912 (inactive) in assay [8] (stronger effect = lower value) and 0.801 in assay [8] (setting [14]). Further, the cell count in [8] (setting [15]) was determined as 4470; in assay [8] (setting [16]), 4900; in [9] it was 7300. Moreover, the SSMD in assay [9] worked out at 2.32. Moreover, in [9], the plate-normalised HSF1 focus index is 1.08 (inactive).

As to `CCOc1ccccc1-n1c(C(C)N2CCN(C(=O)COc3ccc(Cl)cc3)CC2)nc2ccccc2c1=O` (stereo not drawn), the AC50 was 16.6 µM (active) in [1] and 18.6 µM (active) in [4]. In addition, in assay [7], the half-inhibitory concentration (IC50) is 18.6 µM (active). For the same compound, the fold change was 0.777 (inactive) in [8] (setting [19]) and 0.61 in assay [8] (setting [14]). Further, the cell count worked out at 5130 in assay [8] (setting [15]) and 6610 in assay [8] (setting [16]). Moreover, the z-score in assay [10] (setting [17]) is 1.76 (inactive); in assay [10] (setting [18]), 1.03.

Consider `CC(C)(C)c1cc(C=C(C#N)C#N)cc(Br)c1O`, for which the parasite load remaining in assay [12] is 43.4% (inactive). The viability in assay [12] was determined as 165%. Also, the concentration at half-maximal activity (AC50) was 20.9 µM (active) in assay [1], 18.6 µM (active) in assay [3], 23.5 µM (active) in assay [4] and 18.6 µM (active) in assay [6]. In assay [7], the outcome was inactive. The fold change in assay [8] (stronger effect = lower value) was 0.886 (inactive); in assay [8] (setting [14]), 1.14. Further, the cell count was 7700 in assay [8] (setting [15]) and 8690 in [8] (setting [16]). In addition, the z-score in [10] (setting [17]) is -0.608 (inactive); in [10] (setting [18]), -0.108.

Consider `C[C@@H]1O[C@@H](O[C@@H]2C=C3CC[C@@H]4[C@H](CC[C@]5(C)[C@@H](c6ccc(=O)oc6)CC[C@]45O)[C@@]3(C)CC2)[C@H](O)[C@H](O)[C@H]1O`, for which the AC50 is 0.0148 µM (active) in assay [1], 0.0166 µM (active) in [3], 0.0186 µM (active) in [4] and 0.0118 µM (active) in assay [6]. For the same compound, the z-score in assay [10] (setting [17]) was 1.14 (inactive); in [10] (setting [18]) it was -0.344. Moreover, the remaining NAD in assay [13] was 10 nM (inactive).

(Values after PubChem BioAssay.)
